The supplement of paper PMC6555819

Columns and labels:
Assay in all cases: PBM binding z-score (relative to random genomic background probes); higher = stronger binding; sequences stand for … in GC…GCGATTGACAGCGTAGAATGAAGG
[1] = system: PPARg:RXRa DBDmut IVT, anti-RXR (DBD mutation: RXRa K156A/R161A, NR concentration 270 nM, RXRa partner concentration 90 nM)
In short: (§1)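 Antibodies against each partner of ligand-free nuclear receptor dimers (one per run) detected binding on custom Agilent 4×180K protein-binding microarrays after 1 h incubation. The double-stranded probes had 34-nt variable regions carrying direct-repeat seeds, single-nucleotide variants, half-site ablations and random human genomic background sequences. Binding z-scores, from regression-normalized fluorescence, use the random background probes as reference.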

[2] = system: PPARg:RXRa IVT, anti-PPARg (NR concentration 270 nM, RXRa partner concentration 90 nM)
In short: as §1

[3] = system: PPARg DBDmut:RXRa IVT, anti-PPARg (DBD mutation: PPARg1 K132A/R137A, NR concentration 270 nM, RXRa partner concentration 90 nM)
In short: as §1

[4] = system: PPARg DBDmut IVT, anti-PPARg (DBD mutation: PPARg1 K132A/R137A, NR concentration 270 nM)
In short: as §1

[5] = system: PPARg homodimer (NR concentration 180 nM)
In short: as §1

[6] = system: PXR:RXRa (NR concentration 270 nM, RXRa partner concentration 90 nM)
In short: as §1

[7] = system: PXR homodimer (NR concentration 270 nM)
In short: as §1

[8] = system: RARa:RXR (NR concentration 270 nM, RXRa partner concentration 90 nM)
In short: as §1

[9] = system: RARa homodimer (NR concentration 270 nM)
In short: as §1

[10] = system: RARb:RXRa (NR concentration 270 nM, RXRa partner concentration 90 nM)
In short: as §1

[11] = system: RARb homodimer (NR concentration 270 nM)
In short: as §1

[12] = system: RARg:RXRa (NR concentration 270 nM, RXRa partner concentration 90 nM)
In short: as §1

[13] = system: RARg homodimer (NR concentration 270 nM)
In short: as §1

[14] = system: RXRa DBDmut IVT, anti-RXR (DBD mutation: RXRa K156A/R161A, NR concentration 90 nM)
In short: as §1

[15] = system: RXRa homodimer (NR concentration 180 nM)
In short: as §1

[16] = system: THRa:RXRa (NR concentration 90 nM, RXRa partner concentration 90 nM)
In short: as §1

[17] = system: THRa homodimer (NR concentration 90 nM)
In short: as §1

[18] = system: VDR homodimer (NR concentration 270 nM)
In short: as §1

Sequence | PBM binding z-score [1] | PBM binding z-score [2] | PBM binding z-score [3] | PBM binding z-score [4] | PBM binding z-score [5] | PBM binding z-score [6] | PBM binding z-score [7] | PBM binding z-score [8] | PBM binding z-score [9] | PBM binding z-score [10] | PBM binding z-score [11] | PBM binding z-score [12] | PBM binding z-score [13] | PBM binding z-score [14] | PBM binding z-score [15] | PBM binding z-score [16] | PBM binding z-score [17] | PBM binding z-score [18]
CCGAGTAGGTTATGGGGCTTTCAGGCAACGGTGA | 3.12 | 2.84 | -0.365 | -0.667 | 0.638 | -0.191 | -0.0344 | -0.019 | 0.153 | 0.525 | 0.416 | 0.0177 | 0.1 | -0.273 | 0.293 | 0.519 | 0.657 | 0.00532
CAGCCTAGGTCAGGGACAGTATAGGAGGAACGTT | 1.29 | 1.68 | -0.599 | -0.73 | 0.801 | 0.546 | -0.219 | 1.22 | 0.00135 | 3.4 | 2.6 | 3.02 | 3.8 | 0.364 | 1.77 | 2.37 | 0.952 | 0.0373
CCTACTGGGCCATCCAGAGGTCATTGATCATATG | 4.14 | 4.6 | 0.419 | 0.464 | 2.88 | 5.05 | 2.23 | 4.9 | 0.594 | 3.21 | 4.32 | 4.63 | 3.39 | 0.256 | 3.69 | 3.29 | 1.41 | 3.33
CGTCCAAGGTCAATGCTAGGTCAGTCAAAGCATT | 3.29 | 3.92 | 0.558 | -0.362 | 4.74 | 4.84 | 1.29 | 5.75 | 1.17 | 5.36 | 5.08 | 7.7 | 6.73 | 3.62 | 5.82 | 4.52 | 2.99 | 3.23
CCTATTAGTTGACCATAAGGGCAACTGAAGCTCG | 0.175 | 0.85 | 0.663 | 0.553 | 1.38 | 1 | 0.613 | 0.807 | 1.39 | 1.73 | 2.04 | 1.5 | 1.31 | 0.724 | 0.69 | 1.99 | 1.28 | 0.824
ATATGTAGGTTAGCAGGGGTCATTCAGACTAGGC | 6.72 | 6.32 | 3.05 | 2.47 | 4.78 | 6.38 | 2.6 | 6.55 | 2.44 | 3.5 | 4.08 | 5.19 | 3.61 | 1.99 | 6.36 | 4.61 | 1.78 | 5.34
GCTTGTAGATCAAGGTTATGAAAGACTAAGCTAA | 1.21 | 0.962 | 0.000562 | 0.0061 | 0.45 | 0.681 | -0.0933 | 0.915 | -0.0399 | 0.632 | 0.411 | 0.306 | 0.25 | -0.2 | 0.623 | 1.36 | -0.196 | -0.036
ATATGTAGGTTACAGCCGGGTCATTCAGGCTATG | 7.69 | 7.35 | 1.69 | 1.39 | 1.97 | 3.43 | 1.66 | 3.51 | 0.487 | 2.26 | 2.93 | 4.28 | 2.25 | 0.721 | 3.34 | 3.57 | 1.89 | 2.96
GCTCGGAGGACAAGGTCCGAGCTTTGTCCGTAGA | -0.364 | -0.655 | -1.03 | -1.31 | -1.07 | -0.519 | -1.19 | -0.414 | -1.77 | 0.839 | 0.2 | -0.185 | 0.242 | -0.26 | -0.792 | 0.554 | -0.414 | -0.775
CCTTACGGGTCACGCCAGGTTATAGCATCGGAGT | 3.85 | 4.83 | 0.182 | 0.0773 | 2.19 | 5.46 | 0.316 | 4.98 | 1.14 | 4.35 | 3.89 | 5.65 | 5.54 | 1.75 | 6.22 | 5.03 | 0.956 | 0.985
CCTACTGGGCCACGAAAGGTTATTGATTCAGTGA | 5.07 | 5.34 | 0.351 | -0.129 | 0.506 | 1.43 | 0.179 | 1.78 | 0.179 | 1.39 | 1.98 | 1.1 | 1.08 | -0.0139 | 1.2 | 1.66 | 0.302 | 0.238
ACTAGCAGGCCAAGGGTCACTCACGATTAGTCCG | 1.04 | 3.8 | 0.074 | -0.149 | 1.92 | 3.09 | -0.277 | 3.55 | 0.389 | 3.45 | 3.79 | 3.91 | 2.97 | 0.459 | 3.93 | 2.56 | 0.409 | 1.07
TCTAGTTGGTCAAAGGTCACACAGTCGAAATGCG | 3.56 | 5.99 | 1.3 | 1.88 | 4.79 | 6.01 | 1.76 | 7.79 | 3.16 | 5.05 | 5.27 | 7.05 | 6.38 | 1.73 | 8.22 | 4.12 | 2.06 | 2.98
TCTGCCAGGTCAGTTGGTCAGCTAACGAGCTGCC | 1.26 | 1.9 | -0.28 | 0.0313 | 0.213 | 0.349 | -0.79 | 0.976 | -1.08 | 3.29 | 2.77 | 2.86 | 3.55 | 0.569 | 1.12 | 2.11 | 0.521 | -0.514
